For ten molecules, growth results are on record in PubChem BioAssay (NCI).

The structures appear in SMILES notation. The panel holds about 83,000 compounds, 20% with a hit somewhere; the sample as a whole holds those more often.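 In brief: 96-well plates, 48 h treatment, single concentration, percent growth endpoint.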 Calls of active or inactive are those of the source. Rule for the calls: active = growth percent below 10; inactive = the rest.

Test in all cases: NCI-60 one-dose screen, 48 h (100 = growth as untreated, 0 = no growth, -100 = all killed)
Conditions in all cases: 10 µM unless noted

The subject of assay [1] is SK-MEL-2 melanoma.
Assay [2] deals with EKVX NSCLC.
The subject of assay [3] is SN12C renal.
Assay [4] has as its system UO-31 renal.
Assay [5] relates to TK-10 renal.
Assay [6] deals with ACHN renal.
The subject of assay [7] is CAKI-1 renal.
In assay [8] the test system is A498 renal.
For assay [9], the system named is CCRF-CEM leukemia.
Assay [10] relates to MOLT-4 leukemia.

Regarding `C#CCN(C)CCCOc1ccc(N(CC)C(=O)c2cc(C(C)C)c(O)cc2O)cc1Cl`, the growth in assay [1] was -57.9% (active); in [2] it was -7.81% (active); in assay [3], -52.1% (active); in assay [4], 8.11% (active); in assay [5], 11.1% (inactive); in assay [6] it was 11.6% (inactive). Besides, the growth is 9.89% (active) in [7], 21.6% (inactive) in assay [8], 7.35% (active) in assay [9] and -33.6% (active) in assay [10].
Take `O=C(N/N=C/c1c[nH]c2ccccc12)Nc1ccc(F)c(Cl)c1`: the growth in [1] is -9.22% (active); in [2], 40.9% (inactive); in [3], 42.1% (inactive); in [4], 37.1% (inactive); in [5], 80.6% (inactive); in [6], 41.7% (inactive). In addition, the growth was 32.1% (inactive) in assay [7], 66.6% (inactive) in assay [8], 12.9% (inactive) in assay [9] and 10.4% (inactive) in assay [10].
As for `Cc1ccc(C2CC(c3ccc(NC(=O)Nc4ccccc4)cc3)=NN2c2ccc(S(C)(=O)=O)cc2)cc1` (stereo not given), the growth in assay [1] was -13.7% (active); in assay [2] it was -2.75% (active); in assay [3], -94% (active); in [4], 3.37% (active); in [5] it was 21.7% (inactive); in [6], -44.4% (active). The growth was 5.74% (active) in assay [7], -16.3% (active) in assay [8], 9.5% (active) in assay [9] and 20.3% (inactive) in assay [10].
As to `COc1ccc(N=Nc2c(N)nn3c(N)c(C#N)c(-c4ccc(F)cc4)nc23)cc1`, the growth in assay [1] was 110% (inactive); in assay [2] it was 72.6% (inactive); in assay [3], 61.3% (inactive); in [4] it was 50.6% (inactive); in assay [5], 66.7% (inactive); in assay [6], 53.5% (inactive). The growth was 58.6% (inactive) in [7], 155% (inactive) in [8], 86.7% (inactive) in assay [9] and 77.6% (inactive) in assay [10].
Consider `CC1CCc2c(sc3nc(SCC(=O)c4cccc([N+](=O)[O-])c4)n(-c4ccccc4)c(=O)c23)C1` (stereo not given), for which the growth in assay [1] is 94.6% (inactive); in assay [2], 88% (inactive); in assay [3] it was 57.1% (inactive); in [4], 91.5% (inactive); in assay [5], 72.3% (inactive); in assay [6] it was 31.3% (inactive). Further, the growth is 12.4% (inactive) in assay [7], 115% (inactive) in assay [8], 61.8% (inactive) in assay [9] and 60.2% (inactive) in [10].
Regarding `Cc1ccc(C(=O)C[n+]2cccc3c4ccccc4ccc32)cc1`, the growth in assay [1] is 36.5% (inactive); in assay [2] it was 28.9% (inactive); in assay [3], 14.7% (inactive); in [4], 29.7% (inactive); in [5] it was 41.3% (inactive); in assay [6], 50.6% (inactive). The growth was 53.2% (inactive) in assay [7], 75.2% (inactive) in assay [8], 28.1% (inactive) in [9] and 14.4% (inactive) in assay [10].
Consider `O=C(N=Nc1c(O)[nH]c2ccc(Cl)cc12)c1ccc2nc(-c3ccc(Cl)cc3)[nH]c2c1`, for which the growth in assay [1] was 11.8% (inactive); in [2] it was 29.9% (inactive); in assay [3], -10.4% (active); in assay [4] it was 87.3% (inactive); in assay [5] it was 52.3% (inactive); in [6] it was 73.4% (inactive). Besides, the growth in assay [7] is 82.8% (inactive); in [8] it was 47.8% (inactive); in [9], 3.93% (active); in [10] it was 6.71% (active).
With `FC(F)(F)c1cc2c(Cl)ncnc2n1CCN1CCCCC1`, the growth is -16% (active) in assay [1]; 72% (inactive) in [2]; 59.7% (inactive) in assay [3]; -96.3% (active) in assay [4]; 105% (inactive) in [5]; -22.5% (active) in assay [6]. The growth is 21.3% (inactive) in [7], 113% (inactive) in assay [8], 4.18% (active) in assay [9] and -14.3% (active) in assay [10].
As for `O=C1NC(=NC23CC4CC(CC(C4)C2)C3)N/C1=C\c1ccc2ncccc2c1`, the growth is -5.99% (active) in assay [1]; 9.7% (active) in [2]; -2.27% (active) in assay [3]; 14.7% (inactive) in assay [4]; -22.9% (active) in assay [5]; 4.48% (active) in [6]. In addition, the growth is -61.1% (active) in [7], -31% (active) in [8], -15% (active) in assay [9] and -13% (active) in [10].
For the molecule `O=C(CSc1nc2sc3c(c2c(=O)n1-c1ccc(Cl)cc1)CCCC3)NNC(=O)c1ccc(F)cc1`, the growth in assay [1] is 104% (inactive); in [2] it was 63.3% (inactive); in [3] it was 40.1% (inactive); in [4], 56% (inactive); in assay [5], 163% (inactive); in assay [6], 85.6% (inactive). Further, the growth in assay [7] is 73.1% (inactive); in [8], 121% (inactive); in assay [9] it was 73.6% (inactive); in [10] it was 81.3% (inactive).
